According to the supplement of paper PMC10037445:
In all, about 2,900 compounds were measured (“NF-kB SEAP reporter activity, fold change vs agonist alone”: median about 0.99, highest 2% from about 2.6 on). Many of the other results were omitted from the sample, so the highest values are more common in it than they were.

Experiments:
RAW-Dual [1] = experiment: NF-kB SEAP reporter activity, fold change vs agonist alone; higher = enhanced NF-kB activity; conditions: library stock concentration (final ~1000-fold dilution): 10 mM, cytotoxicity flag (confluency mask): not cytotoxic
Procedure, shortened: (§1)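 Cytotoxic wells were those whose IncuCyte confluency was below 70% of agonist controls in both mask sets. The cells were RAW-Dual macrophages at 50,000 cells/well in DMEM on 384-well plates, dosed with 50 nL of library stock by pin tool, stimulated with a PRR agonist 1 h later, and kept at 37 °C, 5% CO2 for 20 hours. IRF and NF-κB reporter activity, as fold change over agonist-alone wells, came from supernatant read by QuantiLuc luminescence and QuantiBlue absorbance, respectively.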

RAW-Dual [2] = experiment: NF-kB SEAP reporter activity, fold change vs agonist alone; cytotoxicity flag (confluency mask): not cytotoxic; higher = enhanced NF-kB activity
Procedure, shortened: as §1

[3] = agonist: ODN 1826 (TLR9) 0.5 ug/mL
[4] = agonist: Pam2CSK4 (TLR2/6) 0.1 ug/mL
[5] = agonist: Pam3CSK4 (TLR2/1) 0.1 ug/mL

Row | SMILES | NF-kB SEAP reporter activity (RAW-Dual [1]; agonist: Imiquimod (TLR7) […]) | NF-kB SEAP reporter activity (RAW-Dual [1]; agonist: MPLA (TLR4) […]) | NF-kB SEAP reporter activity (RAW-Dual [2]; agonist: LPS (TLR4) 0.1 ug/mL) | NF-kB SEAP reporter activity (RAW-Dual [2]; [3]) | NF-kB SEAP reporter activity (RAW-Dual [2]; [4]) | NF-kB SEAP reporter activity (RAW-Dual [2]; [5])
1 | CS(=O)(=O)N1CCN(Cc2cc3nc(-c4cccc5[nH]ncc45)nc(N4CCOCC4)c3s2)CC1 (library stock concentration (final ~1000-fold dilution): 10 mM) | – | – | 1.87 | 0.247 | 1.02 | 0.72
2 | O=C(CCNC(=O)c1ccc(OC(F)(F)F)cc1)NC1CCCc2ccccc21 (centres undefined) | 1.66 | 1.13 | – | – | – | –
3 | O=C(CCNC(=O)c1ccc(OC(F)(F)F)cc1)NC1CCCc2ccccc21 (centres undefined) (library stock concentration (final ~1000-fold dilution): 10 mM) | – | – | 0.767 | 1.33 | 0.519 | 0.68
4 | CC(/C=C/C=C(\C)C(=O)OC1OC(COC2OC(CO)C(O)C(O)C2O)C(O)C(O)C1O)=C\C=C\C=C(C)\C=C\C=C(/C)C(=O)OC1OC(COC2OC(CO)C(O)C(O)C2O)C(O)C(O)C1O (centres undefined) | 0.915 | 1.03 | – | – | – | –
5 | COc1cc2c(cc1OC)CC(=O)N(CCCN(C)CC1Cc3cc(OC)c(OC)cc31)CC2.Cl (centres undefined) (library stock concentration (final ~1000-fold dilution): 10 mM) | – | – | 1.3 | 0.895 | 0.867 | 1.1
6 | COc1cc2c(cc1OC)CC(=O)N(CCCN(C)CC1Cc3cc(OC)c(OC)cc31)CC2.Cl (centres undefined) | 0.885 | 0.951 | – | – | – | –
7 | CCOC(=O)NC1CCC2C(C1)CC1C(=O)OC(C)C1C2/C=C/c1ccc(-c2cccc(F)c2)cn1 (centres undefined) (library stock concentration (final ~1000-fold dilution): 10 mM) | – | – | 0.824 | 0.243 | 0.212 | 0.158
8 | Fc1ccc2[nH]ccc2c1-c1nc(N2CCOCC2)c2sc(CN3CCN(CC4CC4)CC3)cc2n1 | 0.944 | 1.25 | – | – | – | –
9 | CC(/C=C/C=C(\C)C(=O)OC1OC(COC2OC(CO)C(O)C(O)C2O)C(O)C(O)C1O)=C\C=C\C=C(C)\C=C\C=C(/C)C(=O)OC1OC(COC2OC(CO)C(O)C(O)C2O)C(O)C(O)C1O (centres undefined) (library stock concentration (final ~1000-fold dilution): 10 mM) | – | – | 1.08 | 0.948 | 1.16 | 1.19
10 | CS(=O)(=O)N1CCN(Cc2cc3nc(-c4cccc5[nH]ncc45)nc(N4CCOCC4)c3s2)CC1 | 1.77 | 1.75 | – | – | – | –
11 | Fc1ccc2[nH]ccc2c1-c1nc(N2CCOCC2)c2sc(CN3CCN(CC4CC4)CC3)cc2n1 (library stock concentration (final ~1000-fold dilution): 10 mM) | – | – | 2.9 | 0.272 | 1.03 | 0.935
